Measured values published in PubChem BioAssay (Tox21).
Values joined by “and” are separate entries in the source; they are usually repeats but may differ in a detail not shown here. Identical values can stand only once. Inconclusive results are not listed. A call without a number means that no potency is given here. More than one record can exist for a structure, and the calls need not agree. Active and inactive are the calls of the source. Unless noted, the call rests on the fitted dose curve.

Legend:
[1] = qHTS assay to identify small molecule antagonists of the sonic hedgehog signaling (Shh) pathway (AID 1259369); further: nearly all actives have a fitted effect of over 45% in size; further: potency means the concentration at half of the fitted maximal effect
Summary of the method: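 Luminescence readout: firefly Luc under Gli1 response element in 3T3Gli1-Luc cells (NIH/3T3 clone). Antagonist mode, stimulation by conditioned medium; compound exposure 24hr at 37 C, 5% CO2.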

[2] = target: Estrogen receptor beta (Homo sapiens) (UniProt Q92731); experiment: qHTS assay to identify small molecule agonists of the estrogen receptor beta (ER-beta) signaling pathway (AID 1259377; active means well fitted activation curve with a large enough effect in the signal ratio in the repeat runs, not every such curve was filed as active; the % refers to the signal ratio)
Summary of the method: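 HEK293T ER-beta-UAS-bla; 2% charcoal-stripped FBS; cells pre-incubated 6 hr, compound 16 hr, 37C/5% CO2; LiveBLAzer B/G FRET substrate 2 h RT; fluorescence intensity read.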

[3] = target: Estrogen receptor beta (Homo sapiens) (UniProt Q92731); experiment: qHTS assay to identify small molecule antagonists of the estrogen receptor beta (ER-beta) signaling pathway (AID 1259378; active means well fitted inhibition curve with a large enough effect in the signal ratio in the repeat runs, not every such curve was filed as active; the % refers to the signal ratio; further: potency means the concentration at half of the fitted maximal effect)
Summary of the method: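 Antagonist mode: compounds added to beta-lactamase reporter HEK293T ER-beta-UAS cells stimulated with E2 (1nM final), 16 hr at 37C. LiveBLAzer B/G FRET substrate, 2 hours room temperature, fluorescence read-out.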

[4] = qHTS assay to identify small molecule agonists of the androgen receptor (AR) signaling pathway in the presence of an antagonist - cell viability counter screen (AID 1259379; active means well fitted curve in the direction sought with a large enough effect in the repeat runs; an effect the other way counts as inactive or inconclusive; further: nearly all actives have a fitted effect of over 25% in size; further: potency means the concentration at half of the fitted maximal effect)
Summary of the method: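 Viability counter screen: CellTiter-Fluor fluorescence, measured in the same wells as the luciferase read-out. MDA-kb2 cells, 3,000/well, with nilutamide at 3.0uM final and compounds at 15 concentrations, 16 hr at 37C, 0% CO2.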

[5] = qHTS assay to identify small molecule agonists of the estrogen receptor beta (ER-beta) signaling pathway - cell viability counter screen (AID 1259380; active means well fitted curve in the direction sought with a large enough effect in the repeat runs; an effect the other way counts as inactive or inconclusive; further: nearly all actives have a fitted effect of over 30% in size; further: potency means the concentration at half of the fitted maximal effect)
Summary of the method: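 Luminescence read-out (CellTiter-Glo, 30 min, room temp) taken in the same wells as the beta-lactamase reporter assay; ER-beta-UAS-bla HEK293T cells exposed to DMSO-dissolved compounds for 16 hr at 37C in 2% charcoal-stripped FBS medium.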

[6] = target: Androgen receptor (Homo sapiens) (UniProt P10275); experiment: qHTS assay to identify small molecule agonists of the androgen receptor (AR) signaling pathway in the presence of an antagonist (AID 1259381); further: nearly all actives have a fitted effect of over 15% in size
Summary of the method: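 Luciferase read-out (ONE-Glo, 30min room temperature) in MDA-kb2 MMTV-reporter cells; agonist mode run in presence of AR antagonist nilutamide, 3.0uM final. Compounds tested as 15-point series, 16hr exposure at 37C, 0% CO2.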

[7] = qHTS assay to identify small molecule antagonists of the estrogen receptor beta (ER-beta) signaling pathway - cell viability counter screen (AID 1259382; active means well fitted curve in the direction sought with a large enough effect in the repeat runs; an effect the other way counts as inactive or inconclusive; further: nearly all actives have a fitted effect of over 55% in size; further: potency means the concentration at half of the fitted maximal effect)
Summary of the method: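 Luminescent ATP read-out (CellTiter-Glo, 30 min, RT) taken in the same wells as the bla reporter assay. HEK293T ER-beta-UAS-bla cells in 2% charcoal-stripped FBS were exposed to compounds with 1nM E2 for 16 hr at 37C.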

[8] = qHTS assay to identify small molecule agonists or antagonists of the thyroid stimulating hormone receptor (TSHR) signaling pathway - wild type cell line counter screen (AID 1259384)
Summary of the method: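 Counter screen in untransfected Hek293: compounds (15-point titration, triplicate) plus phosphodiesterase inhibitor Ro20-1724 added after 18 h plating; 30 min RT. Intracellular cAMP via competitive d2/cryptate immunoassay, 1 h incubation.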

[9] = target: Thyrotropin receptor (Homo sapiens) (UniProt P16473); experiment: qHTS assay to identify small molecule antagonists of the thyroid stimulating hormone receptor (TSHR) signaling pathway (AID 1259385); further: nearly all actives have a fitted effect of over 20% in size; further: potency means the concentration at half of the fitted maximal effect
Summary of the method: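 Antagonist mode: compound-treated TSHR-expressing HEK293 cells were stimulated with 1.5 ng/mL TSH (final) in presence of Ro20-1724 for 30 min at RT. HTRF cAMP detection after 1 h; each compound tested at 15 concentrations, triplicate.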

[10] = target: Progesterone receptor (Homo sapiens) (UniProt P06401); experiment: qHTS assay to identify small molecule antagonists of the progesterone receptor (PR) signaling pathway (AID 1346795; active means well fitted inhibition curve with a large enough effect in the signal ratio in the repeat runs, not every such curve was filed as active; the % refers to the signal ratio; further: potency means the concentration at half of the fitted maximal effect)
Summary of the method: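 Read-out is fluorescence from the LiveBLAzer B/G FRET substrate, cleaved by a UAS-controlled beta-lactamase in PR-UAS-bla HEK293T cells after 16 hr exposure to compound plus 1 nM promegestone (final), followed by 2 hr at room temperature.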

[11] = qHTS assay to identify small molecule antagonists of the progesterone receptor (PR) signaling pathway - cell viability counter screen (AID 1346798; active means well fitted curve in the direction sought with a large enough effect in the repeat runs; an effect the other way counts as inactive or inconclusive; further: nearly all actives have a fitted effect of over 50% in size; further: potency means the concentration at half of the fitted maximal effect)
Summary of the method: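 HEK293T PR-UAS-bla, 2% charcoal-stripped FBS; 4 hr pre-plate; cpd + R5020, 16 h 37C; LiveBLAzer read first; then CellTiter-Glo 30 min RT, luminescence.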

[12] = qHTS assay to identify small molecule agonists of the progesterone receptor (PR) signaling pathway - cell viability counter screen (AID 1346799); further: nearly all actives have a fitted effect of over 45% in size; further: potency means the concentration at half of the fitted maximal effect
Summary of the method: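 Luminescence from CellTiter-Glo, added after the beta-lactamase FRET read in the same wells, gave cytotoxicity in PR-UAS-bla HEK293T cells treated with compounds for 16 hr at 37C.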

[13] = qHTS assay to identify small molecule antagonists of the TGF-beta/Smad signaling pathway - cell viability counter screen (AID 1346824; active means well fitted curve in the direction sought with a large enough effect in the repeat runs; an effect the other way counts as inactive or inconclusive; further: nearly all actives have a fitted effect of over 50% in size; further: potency means the concentration at half of the fitted maximal effect)
Summary of the method: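 Cytotoxicity counter-screen run in the same wells as the beta-lactamase Smad reporter read: CellTiter-Glo luminescence after 30 min at room temperature. HEK 293T SBE-bla cells had 5 hr compound exposure at 37 C with TGF-beta1 (0.25 ng/mL stock).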

[14] = qHTS assay to identify small molecule agonists of the TGF-beta/Smad signaling pathway - cell viability counter screen (AID 1346829; active means well fitted curve in the direction sought with a large enough effect in the repeat runs; an effect the other way counts as inactive or inconclusive; further: top concentration of the series differs between compounds; nearly all actives have a fitted effect of over 45% in size)
Summary of the method: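 Luminescence from CellTiter-Glo, read after a 30 min room-temperature incubation, gives cell viability of SBE-bla HEK 293T cells treated 5 hr with compounds at 37 C.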

[15] = qHTS assay to identify small molecule agonists of the TGF-beta/Smad signaling pathway (AID 1346859; active means well fitted activation curve with a large enough effect in the signal ratio in the repeat runs, not every such curve was filed as active; the % refers to the signal ratio; further: series mostly up to about 77 µM)
Summary of the method: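 SBE-bla HEK 293T, 4,000 cells/well, plated o/n; cpd in DMSO, 5 hr, 37 C/5% CO2; B/G FRET substrate 2 hr RT; ex 405, em 460/530 nm.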

[16] = target: Thyrotropin-releasing hormone receptor (Homo sapiens) (UniProt P34981); experiment: qHTS assay to identify small molecule antagonists of the thyrotropin-releasing hormone receptor (TRHR) signaling pathway (AID 1346877; active means well fitted inhibition curve with a large enough effect in the repeat runs, not every such curve was filed as active; further: series mostly up to about 51 µM)
Summary of the method: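 HEK293/TRHR cells, 18 h, 37 °C; Ca2+ dye 2 h; cpd 5 min RT; TRH 1 nM final; fluorescence read 3 min, 1 s intervals; 15 concs, triplicate.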

[17] = target: Thyrotropin-releasing hormone receptor (Homo sapiens) (UniProt P34981); experiment: qHTS assay to identify small molecule agonists of the thyrotropin-releasing hormone receptor (TRHR) signaling pathway (AID 1346891); further: series mostly up to about 58 µM
Summary of the method: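 Intracellular calcium rise, read as fluorescence every second for 3 min, served as the agonist signal in dye-loaded HEK293 cells expressing TRHR; each compound ran at 15 concentrations in triplicate.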

[18] = qHTS assay to identify small molecule agonists of the estrogen receptor alpha (ER-alpha) signaling pathway in the presence of an antagonist - cell viability counter screen (AID 1259386; active means well fitted curve in the direction sought with a large enough effect in the repeat runs; an effect the other way counts as inactive or inconclusive;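 further: series mostly up to about 92 µM; cells exposed to compounds for 22 h at 37 °C before the viability read; nearly all actives have a fitted effect of over 30% in size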)
Summary of the method: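 Read-out: CellTiter-Fluor fluorescence after 1hr reagent incubation, measured in the same wells as the luciferase readout. VM7Luc4E2 cells were exposed to 15 compound concentrations with 10.0nM ICI-182,780 for 22hr at 37C.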

[19] = target: Progesterone receptor (Homo sapiens) (UniProt P06401); experiment: qHTS assay to identify small molecule agonists of the progesterone receptor (PR) signaling pathway (AID 1346784); further: nearly all actives have a fitted effect of over 30% in size
Summary of the method: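 Beta-lactamase reporter read-out: after 16 hr compound treatment at 37C and a further 2 hr at room temperature with LiveBLAzer B/G FRET substrate, fluorescence was measured in PR-UAS-bla HEK 293T cells grown in 2% charcoal-stripped serum.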

[20] = target: Estrogen receptor (Homo sapiens) (UniProt P03372); experiment: qHTS assay to identify small molecule agonists of the estrogen receptor alpha (ER-alpha) signaling pathway in the presence of an antagonist (AID 1259383); further: top concentration of the series differs between compounds; nearly all actives have a fitted effect of over 15% in size
Summary of the method: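 Luciferase luminescence (ONE-Glo, 30min at room temperature) measured in VM7Luc4E2 cells after 22hr compound exposure at 15 concentrations, with 10.0nM ICI-182,780 final present; cells express endogenous ER-alpha and carry four EREs upstream of luciferase.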

Chain of Progesterone receptor (Homo sapiens) (P06401 whole entry, looked up): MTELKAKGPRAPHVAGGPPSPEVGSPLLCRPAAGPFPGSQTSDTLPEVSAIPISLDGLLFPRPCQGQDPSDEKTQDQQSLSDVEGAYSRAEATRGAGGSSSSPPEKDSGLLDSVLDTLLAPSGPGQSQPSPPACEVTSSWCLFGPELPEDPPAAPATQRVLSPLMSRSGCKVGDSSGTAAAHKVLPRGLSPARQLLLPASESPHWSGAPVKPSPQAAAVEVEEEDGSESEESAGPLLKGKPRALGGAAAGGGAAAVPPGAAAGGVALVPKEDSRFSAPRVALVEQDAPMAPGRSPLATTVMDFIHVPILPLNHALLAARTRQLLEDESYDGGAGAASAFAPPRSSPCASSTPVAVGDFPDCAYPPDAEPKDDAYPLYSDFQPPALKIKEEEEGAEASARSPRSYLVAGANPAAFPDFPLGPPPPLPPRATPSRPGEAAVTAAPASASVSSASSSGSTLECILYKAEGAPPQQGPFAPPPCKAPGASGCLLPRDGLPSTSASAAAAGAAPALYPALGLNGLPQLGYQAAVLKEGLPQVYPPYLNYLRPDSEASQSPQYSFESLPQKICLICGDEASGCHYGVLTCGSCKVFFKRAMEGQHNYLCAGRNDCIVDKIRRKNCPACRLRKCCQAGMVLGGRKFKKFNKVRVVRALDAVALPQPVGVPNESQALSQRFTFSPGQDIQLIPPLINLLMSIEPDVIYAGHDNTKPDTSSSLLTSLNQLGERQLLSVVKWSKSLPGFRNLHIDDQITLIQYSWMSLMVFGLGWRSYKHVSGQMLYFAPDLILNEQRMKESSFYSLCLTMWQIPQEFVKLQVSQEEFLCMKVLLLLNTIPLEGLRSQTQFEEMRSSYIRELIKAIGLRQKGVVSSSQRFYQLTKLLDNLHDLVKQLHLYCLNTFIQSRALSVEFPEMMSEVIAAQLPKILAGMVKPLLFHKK
Chain of Estrogen receptor (Homo sapiens) (P03372 whole entry, looked up): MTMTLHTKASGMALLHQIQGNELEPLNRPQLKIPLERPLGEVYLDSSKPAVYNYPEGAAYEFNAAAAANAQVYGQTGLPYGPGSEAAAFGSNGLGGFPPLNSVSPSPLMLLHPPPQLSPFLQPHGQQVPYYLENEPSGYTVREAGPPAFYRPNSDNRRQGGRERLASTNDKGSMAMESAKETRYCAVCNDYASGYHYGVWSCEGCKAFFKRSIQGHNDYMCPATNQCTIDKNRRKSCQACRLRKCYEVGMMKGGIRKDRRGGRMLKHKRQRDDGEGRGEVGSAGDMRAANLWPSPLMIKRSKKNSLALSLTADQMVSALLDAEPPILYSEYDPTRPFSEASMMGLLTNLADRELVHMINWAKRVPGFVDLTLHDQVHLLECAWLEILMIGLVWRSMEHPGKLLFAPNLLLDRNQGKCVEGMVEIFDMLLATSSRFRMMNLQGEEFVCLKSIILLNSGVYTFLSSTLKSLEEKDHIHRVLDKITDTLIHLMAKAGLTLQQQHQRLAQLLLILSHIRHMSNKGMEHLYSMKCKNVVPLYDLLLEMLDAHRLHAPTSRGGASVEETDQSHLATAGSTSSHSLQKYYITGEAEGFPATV
Chain of Estrogen receptor beta (Homo sapiens) (Q92731 whole entry, looked up): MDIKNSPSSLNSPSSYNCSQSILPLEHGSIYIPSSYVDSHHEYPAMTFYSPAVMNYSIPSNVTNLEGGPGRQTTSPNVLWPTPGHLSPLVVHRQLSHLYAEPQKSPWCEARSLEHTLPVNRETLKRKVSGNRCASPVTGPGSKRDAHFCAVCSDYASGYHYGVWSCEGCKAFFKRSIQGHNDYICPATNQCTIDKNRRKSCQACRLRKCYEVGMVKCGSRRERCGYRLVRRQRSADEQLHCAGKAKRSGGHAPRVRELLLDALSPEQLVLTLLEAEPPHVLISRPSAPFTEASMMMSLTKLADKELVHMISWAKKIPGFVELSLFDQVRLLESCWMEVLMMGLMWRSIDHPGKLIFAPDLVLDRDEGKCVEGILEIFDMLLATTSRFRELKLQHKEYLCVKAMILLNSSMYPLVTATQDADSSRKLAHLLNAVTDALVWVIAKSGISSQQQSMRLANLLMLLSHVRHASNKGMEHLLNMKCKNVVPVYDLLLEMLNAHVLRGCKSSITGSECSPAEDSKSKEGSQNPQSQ
Chain of Thyrotropin-releasing hormone receptor (Homo sapiens) (P34981 whole entry, looked up): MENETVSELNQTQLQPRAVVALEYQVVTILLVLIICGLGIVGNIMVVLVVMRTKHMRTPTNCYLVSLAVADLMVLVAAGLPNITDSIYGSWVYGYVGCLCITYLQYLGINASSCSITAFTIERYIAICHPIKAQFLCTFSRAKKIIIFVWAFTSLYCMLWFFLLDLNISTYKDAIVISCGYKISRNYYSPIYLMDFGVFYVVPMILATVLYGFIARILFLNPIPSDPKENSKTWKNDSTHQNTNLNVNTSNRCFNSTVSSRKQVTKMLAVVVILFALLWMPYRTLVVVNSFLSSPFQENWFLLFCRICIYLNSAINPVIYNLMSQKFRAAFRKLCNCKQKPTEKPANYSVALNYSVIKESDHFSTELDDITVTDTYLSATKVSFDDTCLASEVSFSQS
Chain of Thyrotropin receptor (Homo sapiens) (P16473 whole entry, looked up): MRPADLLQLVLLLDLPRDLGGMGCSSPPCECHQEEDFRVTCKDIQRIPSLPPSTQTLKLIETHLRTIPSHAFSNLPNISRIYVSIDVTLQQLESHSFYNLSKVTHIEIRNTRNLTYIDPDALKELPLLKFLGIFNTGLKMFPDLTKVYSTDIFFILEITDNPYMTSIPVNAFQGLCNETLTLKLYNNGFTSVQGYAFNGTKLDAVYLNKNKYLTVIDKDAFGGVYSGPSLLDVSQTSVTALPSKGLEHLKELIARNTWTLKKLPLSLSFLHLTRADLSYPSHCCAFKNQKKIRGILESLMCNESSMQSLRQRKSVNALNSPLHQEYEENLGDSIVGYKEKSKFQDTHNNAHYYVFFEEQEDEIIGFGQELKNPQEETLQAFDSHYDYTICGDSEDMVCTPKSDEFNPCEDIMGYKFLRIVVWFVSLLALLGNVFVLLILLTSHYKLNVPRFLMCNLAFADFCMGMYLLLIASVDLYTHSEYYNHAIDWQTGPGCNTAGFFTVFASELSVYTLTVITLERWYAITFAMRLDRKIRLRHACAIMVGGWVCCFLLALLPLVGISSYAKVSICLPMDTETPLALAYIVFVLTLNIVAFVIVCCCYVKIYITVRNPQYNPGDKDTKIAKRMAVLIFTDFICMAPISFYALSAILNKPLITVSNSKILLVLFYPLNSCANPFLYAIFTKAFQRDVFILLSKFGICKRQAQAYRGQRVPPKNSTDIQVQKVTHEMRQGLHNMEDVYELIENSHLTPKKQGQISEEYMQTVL
Chain of Androgen receptor (Homo sapiens) (P10275 whole entry, looked up): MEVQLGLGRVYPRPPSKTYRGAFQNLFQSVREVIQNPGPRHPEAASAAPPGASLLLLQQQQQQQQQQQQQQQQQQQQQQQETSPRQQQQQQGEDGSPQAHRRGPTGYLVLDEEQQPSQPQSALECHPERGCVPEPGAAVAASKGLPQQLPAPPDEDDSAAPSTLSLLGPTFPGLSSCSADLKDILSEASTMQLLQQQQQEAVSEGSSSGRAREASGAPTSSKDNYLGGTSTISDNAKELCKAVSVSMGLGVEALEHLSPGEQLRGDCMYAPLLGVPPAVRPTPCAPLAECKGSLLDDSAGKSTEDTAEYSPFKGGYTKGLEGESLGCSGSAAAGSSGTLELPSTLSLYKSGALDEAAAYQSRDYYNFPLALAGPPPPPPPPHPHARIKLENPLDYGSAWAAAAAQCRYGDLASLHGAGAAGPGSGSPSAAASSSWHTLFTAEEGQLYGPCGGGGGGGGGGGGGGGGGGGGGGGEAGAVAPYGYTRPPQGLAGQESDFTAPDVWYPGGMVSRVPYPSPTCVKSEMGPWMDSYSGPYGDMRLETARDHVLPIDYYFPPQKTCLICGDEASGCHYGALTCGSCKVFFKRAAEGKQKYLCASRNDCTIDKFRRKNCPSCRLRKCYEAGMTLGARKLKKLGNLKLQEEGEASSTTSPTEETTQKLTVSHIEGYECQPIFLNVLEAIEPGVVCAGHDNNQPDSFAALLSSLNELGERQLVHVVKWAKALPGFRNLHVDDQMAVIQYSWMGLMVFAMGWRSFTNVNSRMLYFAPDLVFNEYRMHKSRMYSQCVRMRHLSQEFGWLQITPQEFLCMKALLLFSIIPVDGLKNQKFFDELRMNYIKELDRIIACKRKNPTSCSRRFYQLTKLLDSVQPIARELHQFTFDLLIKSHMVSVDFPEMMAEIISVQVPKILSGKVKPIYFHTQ

Row | SMILES | Potency [1] | Potency [2] | Potency [3] | Potency [4] | Potency [5] | Potency [6] | Potency [7] | outcome [8] | Potency [9] | Potency [10] | Potency [11] | Potency [12] | Potency [13] | Potency [14] | outcome [15] | Potency [16] | outcome [17] | Potency [18] | Potency [19] | Potency [20]
1 | O=C(N[C@H]1CN2CCC1CC2)c1ccc2c(c1)OCCO2 | inactive | inactive | inactive | inactive | inactive | inactive | inactive | inactive | inactive | inactive | inactive | inactive | inactive | inactive | inactive | inactive | inactive | – | – | –
2 | O=C(NCNC(=O)NC1C(=O)NC(=O)N1CO)NC1C(=O)NC(=O)N1CO (configuration not stated) | inactive | inactive | inactive | inactive | inactive | inactive | inactive | inactive | inactive | inactive | – | – | inactive | inactive | inactive | inactive | inactive | inactive | inactive | –
3 | Cc1nnc(-c2ccccc2)c(=O)n1N | inactive | inactive | inactive | inactive | inactive | – | inactive | inactive | inactive | – | – | inactive | inactive | – | inactive | inactive | inactive | inactive | inactive | inactive
4 | C[N+](C)(C)CC1CO1 (configuration not stated) | inactive | inactive | inactive | inactive | inactive | inactive | inactive | inactive | inactive | inactive | inactive | – | inactive | inactive | inactive | inactive | inactive | inactive | inactive | inactive
5 | CN(C)N | inactive | inactive | inactive | inactive | inactive | inactive | inactive | inactive | inactive | inactive | inactive | inactive | inactive | inactive | inactive | inactive | inactive | inactive | inactive | –
6 | CN(C1CCCCC1)C1CCCCC1 | inactive | inactive | inactive | inactive | inactive | inactive | inactive | inactive | inactive | – | inactive | inactive | inactive | inactive | inactive | inactive | inactive | inactive | inactive | inactive
7 | C[C@H]1O[C@H](OC2[C@@H](O)[C@@H](O)C(O)[C@H](O)[C@H]2O)[C@@H](N)C[C@@H]1N=C(N)C(=O)O (some centres not stated) | inactive | inactive | inactive | inactive | inactive | – | inactive | inactive | inactive | inactive | inactive | inactive | inactive | inactive | inactive | inactive | inactive | inactive | inactive | inactive
8 | CCOP(=O)(O)C(N)=O | inactive | inactive | inactive | inactive | inactive | – | inactive | inactive | inactive | inactive | inactive | inactive | inactive | inactive | inactive | inactive | inactive | inactive | inactive | inactive
9 | CCCCNC(=O)OCC#CI | 2.16 µM (active) and 7.7 µM (active) | inactive | inactive | – | 60.8 µM (active) and inactive | – | inactive | – | inactive | inactive | inactive | inactive | inactive | inactive | inactive | inactive | inactive | inactive | inactive | inactive
10 | C=CCN1C[C@H](C)N([C@H](c2ccc(C(=O)N(CC)CC)cc2)c2cccc(OC)c2)C[C@H]1C | inactive | inactive | inactive | – | – | – | inactive | inactive | inactive | inactive | inactive | – | inactive | inactive | – | inactive | inactive | inactive | inactive | inactive
11 | O=[N+]([O-])O[C@H]1CO[C@H]2[C@@H]1OC[C@H]2O[N+](=O)[O-] | inactive | inactive | inactive | inactive | – | – | inactive | inactive | inactive | – | – | inactive | inactive | inactive | inactive | inactive | inactive | inactive | inactive | inactive
12 | COc1ccc(C(=O)c2c(C)n(CCN3CCOCC3)c3ccccc23)cc1 | inactive | inactive | inactive | inactive | inactive | – | inactive | – | – | – | – | – | inactive | inactive | inactive | inactive | inactive | inactive | inactive | –
13 | CCCCCCCCn1sccc1=O | 1.37 µM (active) and 1.02 µM (active) | inactive | 27.4 µM (active) and 32.1 µM (active) | 61.3 µM (active) and 57.1 µM (active) | – | – | 27.4 µM (active) and 28.6 µM (active) | inactive | 61.3 µM (active) and 71.9 µM (active) | 34.4 µM (active) and 1.43 µM (active) | 48.7 µM (active) and 1.14 µM (active) | 43.4 µM (active) | 49.1 µM (active) and 51.3 µM (active) | – | inactive | – | inactive | – | inactive | inactive
14 | CC1(C)CC(=O)CC(C)(C)N1[O] | inactive | inactive | inactive | inactive | inactive | – | inactive | inactive | – | – | inactive | inactive | inactive | inactive | inactive | inactive | inactive | inactive | inactive | –
15 | CCCCCCCCP(=O)(O)O | inactive | inactive | inactive | inactive | inactive | – | inactive | inactive | inactive | inactive | – | 27.3 µM (active) | inactive | – | inactive | inactive | inactive | inactive | inactive | –
16 | O=C(O)c1cc(Cl)ccc1Cl | inactive | inactive | inactive | inactive | inactive | – | inactive | – | – | inactive | inactive | inactive | inactive | inactive | inactive | – | – | inactive | inactive | –
